The source of these data is ChEMBL document CHEMBL1961873, “Compounds: GSK PKIS; Assays: Nanosyn kinase panel” (2012).

Test [1] has as its target Mitogen-activated protein kinase kinase kinase kinase 4 (Homo sapiens) (UniProt O95819). The note with it: at 1 µM.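 Further: reported figure is an averaged inhibition value.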
For test [2], the target named is Dual specificity mitogen-activated protein kinase kinase 1 (Homo sapiens) (UniProt Q02750). The note with it: at 0.1 µM.
For test [3] the target is unchanged. The following applies: at 1 µM.
In test [4] the target is Misshapen-like kinase 1 (Homo sapiens) (UniProt Q8N4C8). The following applies: at 0.1 µM.
The target is the same in test [5]. The following applies: at 1 µM.
Test [6] concerns the target T1, Serine/threonine-protein kinase 4 (Homo sapiens) (UniProt Q13043).
T1 sequence (whole entry): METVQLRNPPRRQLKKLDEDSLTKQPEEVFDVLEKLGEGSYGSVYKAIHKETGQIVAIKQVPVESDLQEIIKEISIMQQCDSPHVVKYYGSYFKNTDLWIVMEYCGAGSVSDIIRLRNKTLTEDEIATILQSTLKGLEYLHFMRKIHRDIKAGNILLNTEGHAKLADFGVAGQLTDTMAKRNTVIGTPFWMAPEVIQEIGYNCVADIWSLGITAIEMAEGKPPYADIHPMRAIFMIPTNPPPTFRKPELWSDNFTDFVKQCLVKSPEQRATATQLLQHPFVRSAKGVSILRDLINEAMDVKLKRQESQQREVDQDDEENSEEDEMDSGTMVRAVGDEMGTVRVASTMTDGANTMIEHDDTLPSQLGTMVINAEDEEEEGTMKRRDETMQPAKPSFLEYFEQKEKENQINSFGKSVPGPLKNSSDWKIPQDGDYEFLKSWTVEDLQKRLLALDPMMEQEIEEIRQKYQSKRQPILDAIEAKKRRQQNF
The following applies: at 0.1 µM.

For test [7], the target named is T1, Serine/threonine-protein kinase 4 (Homo sapiens). The following applies: at 1 µM.
In test [8] the target is T2, Serine/threonine-protein kinase 3 (Homo sapiens) (UniProt Q13188).
T2 sequence (whole entry): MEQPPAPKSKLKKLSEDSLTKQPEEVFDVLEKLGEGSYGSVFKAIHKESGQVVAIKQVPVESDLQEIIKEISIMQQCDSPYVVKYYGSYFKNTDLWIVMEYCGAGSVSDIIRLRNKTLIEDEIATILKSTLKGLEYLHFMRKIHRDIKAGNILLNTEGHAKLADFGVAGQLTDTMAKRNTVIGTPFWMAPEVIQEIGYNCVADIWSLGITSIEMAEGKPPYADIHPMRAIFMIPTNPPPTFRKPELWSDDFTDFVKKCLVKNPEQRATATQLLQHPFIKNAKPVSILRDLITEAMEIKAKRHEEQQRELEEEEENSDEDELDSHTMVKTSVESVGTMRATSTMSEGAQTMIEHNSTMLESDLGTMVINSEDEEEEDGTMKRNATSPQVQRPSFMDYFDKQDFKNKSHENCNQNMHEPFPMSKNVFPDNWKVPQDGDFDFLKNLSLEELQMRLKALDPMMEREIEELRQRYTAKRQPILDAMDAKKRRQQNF
The note with it: at 0.1 µM.

The target of test [9] is T2, Serine/threonine-protein kinase 3 (Homo sapiens). The note with it: at 1 µM.
Test [10] deals with Serine/threonine-protein kinase 26 (Homo sapiens) (UniProt Q9P289). The following applies: at 0.1 µM.
Serine/threonine-protein kinase 26 (Homo sapiens), sequence (Q9P289 2-416 limits assumed): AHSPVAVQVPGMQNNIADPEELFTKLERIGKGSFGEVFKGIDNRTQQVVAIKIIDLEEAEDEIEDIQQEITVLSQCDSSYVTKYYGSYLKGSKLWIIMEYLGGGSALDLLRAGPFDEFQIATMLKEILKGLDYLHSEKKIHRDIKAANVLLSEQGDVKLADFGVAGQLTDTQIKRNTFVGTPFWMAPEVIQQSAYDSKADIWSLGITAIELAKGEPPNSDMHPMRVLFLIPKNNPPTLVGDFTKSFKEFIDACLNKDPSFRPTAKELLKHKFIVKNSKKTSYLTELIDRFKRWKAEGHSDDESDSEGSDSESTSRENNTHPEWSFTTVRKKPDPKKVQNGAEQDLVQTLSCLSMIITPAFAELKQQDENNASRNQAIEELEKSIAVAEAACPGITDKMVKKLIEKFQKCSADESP

Misshapen-like kinase 1 (Homo sapiens), sequence (Q8N4C8 whole entry, looked up): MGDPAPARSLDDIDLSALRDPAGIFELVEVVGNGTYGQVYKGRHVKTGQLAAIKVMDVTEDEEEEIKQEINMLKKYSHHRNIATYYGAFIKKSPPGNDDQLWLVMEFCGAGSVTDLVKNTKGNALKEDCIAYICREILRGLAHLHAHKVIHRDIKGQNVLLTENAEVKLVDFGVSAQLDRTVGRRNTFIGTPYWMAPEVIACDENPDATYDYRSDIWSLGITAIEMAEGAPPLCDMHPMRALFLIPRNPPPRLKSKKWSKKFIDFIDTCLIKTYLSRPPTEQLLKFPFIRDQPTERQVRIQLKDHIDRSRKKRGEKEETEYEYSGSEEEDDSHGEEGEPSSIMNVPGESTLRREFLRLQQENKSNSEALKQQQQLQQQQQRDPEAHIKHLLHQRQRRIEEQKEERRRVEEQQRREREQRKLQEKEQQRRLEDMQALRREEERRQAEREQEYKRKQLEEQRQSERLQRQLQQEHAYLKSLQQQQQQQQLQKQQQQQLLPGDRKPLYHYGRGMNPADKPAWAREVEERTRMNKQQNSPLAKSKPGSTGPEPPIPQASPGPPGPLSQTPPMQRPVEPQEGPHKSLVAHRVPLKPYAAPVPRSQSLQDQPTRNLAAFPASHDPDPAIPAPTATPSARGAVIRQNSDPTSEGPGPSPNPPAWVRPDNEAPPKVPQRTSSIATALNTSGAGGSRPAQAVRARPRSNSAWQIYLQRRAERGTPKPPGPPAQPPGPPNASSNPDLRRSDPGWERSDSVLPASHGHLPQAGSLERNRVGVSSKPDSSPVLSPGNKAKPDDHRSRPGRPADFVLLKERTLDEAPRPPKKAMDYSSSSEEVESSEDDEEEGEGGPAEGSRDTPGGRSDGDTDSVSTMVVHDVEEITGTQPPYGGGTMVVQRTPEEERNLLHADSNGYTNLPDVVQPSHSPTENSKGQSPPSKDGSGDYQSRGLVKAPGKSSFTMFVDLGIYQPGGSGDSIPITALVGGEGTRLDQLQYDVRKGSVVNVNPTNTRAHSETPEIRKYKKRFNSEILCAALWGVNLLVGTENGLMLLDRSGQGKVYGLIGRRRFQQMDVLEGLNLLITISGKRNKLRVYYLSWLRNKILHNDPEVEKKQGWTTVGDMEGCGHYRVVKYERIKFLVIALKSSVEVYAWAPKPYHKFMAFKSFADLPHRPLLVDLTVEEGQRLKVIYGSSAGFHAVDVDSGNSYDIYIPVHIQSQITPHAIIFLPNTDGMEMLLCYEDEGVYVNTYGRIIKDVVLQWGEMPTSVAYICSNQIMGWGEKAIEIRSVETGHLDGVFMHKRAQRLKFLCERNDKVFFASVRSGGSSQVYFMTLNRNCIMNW
Mitogen-activated protein kinase kinase kinase kinase 4 (Homo sapiens), sequence (O95819 2-1239 limits assumed): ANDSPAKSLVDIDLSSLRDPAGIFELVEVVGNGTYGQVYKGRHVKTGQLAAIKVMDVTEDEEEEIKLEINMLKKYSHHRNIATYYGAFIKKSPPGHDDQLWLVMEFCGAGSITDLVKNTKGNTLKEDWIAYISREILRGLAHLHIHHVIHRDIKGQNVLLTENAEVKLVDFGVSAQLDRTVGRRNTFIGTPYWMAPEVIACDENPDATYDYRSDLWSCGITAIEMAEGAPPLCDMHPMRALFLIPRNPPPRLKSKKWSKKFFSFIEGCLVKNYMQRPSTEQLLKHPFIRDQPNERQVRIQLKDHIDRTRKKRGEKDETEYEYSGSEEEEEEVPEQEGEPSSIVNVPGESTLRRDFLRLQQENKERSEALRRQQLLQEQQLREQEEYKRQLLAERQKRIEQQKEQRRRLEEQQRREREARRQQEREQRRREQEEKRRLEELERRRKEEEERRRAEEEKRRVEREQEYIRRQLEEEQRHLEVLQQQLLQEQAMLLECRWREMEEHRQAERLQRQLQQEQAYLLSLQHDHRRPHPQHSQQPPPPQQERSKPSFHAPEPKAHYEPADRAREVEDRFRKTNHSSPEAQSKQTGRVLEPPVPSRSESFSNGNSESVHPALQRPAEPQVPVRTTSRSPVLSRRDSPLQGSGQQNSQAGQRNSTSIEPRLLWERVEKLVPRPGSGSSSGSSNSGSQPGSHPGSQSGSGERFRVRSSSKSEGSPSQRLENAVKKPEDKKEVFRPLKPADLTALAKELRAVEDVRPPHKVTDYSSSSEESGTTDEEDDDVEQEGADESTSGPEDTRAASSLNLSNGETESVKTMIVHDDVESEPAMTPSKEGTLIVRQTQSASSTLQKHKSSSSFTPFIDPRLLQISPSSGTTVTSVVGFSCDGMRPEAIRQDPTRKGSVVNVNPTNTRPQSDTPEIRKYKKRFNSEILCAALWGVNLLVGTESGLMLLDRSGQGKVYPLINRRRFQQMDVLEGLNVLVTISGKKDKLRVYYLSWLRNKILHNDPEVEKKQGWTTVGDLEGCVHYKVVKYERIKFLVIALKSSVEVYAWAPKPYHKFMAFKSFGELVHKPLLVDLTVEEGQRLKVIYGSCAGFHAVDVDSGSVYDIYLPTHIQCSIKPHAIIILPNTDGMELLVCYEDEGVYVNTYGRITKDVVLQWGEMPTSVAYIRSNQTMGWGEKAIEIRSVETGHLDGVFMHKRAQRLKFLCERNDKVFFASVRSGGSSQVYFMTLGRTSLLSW
Dual specificity mitogen-activated protein kinase kinase 1 (Homo sapiens), sequence (Q02750 whole entry): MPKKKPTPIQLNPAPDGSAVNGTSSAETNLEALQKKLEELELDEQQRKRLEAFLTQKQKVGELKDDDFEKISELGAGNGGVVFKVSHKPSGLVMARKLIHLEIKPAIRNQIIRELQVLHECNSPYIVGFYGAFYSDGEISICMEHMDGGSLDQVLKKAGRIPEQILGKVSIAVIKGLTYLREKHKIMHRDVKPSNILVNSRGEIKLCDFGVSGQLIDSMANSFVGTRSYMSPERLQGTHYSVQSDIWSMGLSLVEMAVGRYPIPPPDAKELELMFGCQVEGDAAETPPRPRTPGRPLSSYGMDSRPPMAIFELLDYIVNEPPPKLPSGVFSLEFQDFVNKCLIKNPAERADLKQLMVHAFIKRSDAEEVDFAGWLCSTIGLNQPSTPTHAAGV

As for `NC(=O)c1sc(-n2cnc3ccccc32)cc1OCc1ccccc1Br`, the inhibition (in general, the change of the read-out against control, counted positive when it falls) in test [1] stood at 11.3%; in [2], 3.81%; in test [3] it was 4.35%; in [4] it was 5.6%; in [5] it was 9.1%; in test [6], 1.82%. The inhibition in test [7] was 7.07%; in test [8], 4.03%; in [9], 5.83%; in test [10], -1.18%.
Consider `N#Cc1cccc(Nc2nccc(-c3cnn4ncccc34)n2)c1`, for which the inhibition in test [1] came out at 64.3%; in test [2], 19.5%; in test [3] it was 63%; in [4] it was 16.6%; in test [5], 53.4%; in test [6], 8.96%. Also, the inhibition in test [7] is 27.6%; in test [8] it was 7.72%; in [9] it was 24.4%; in [10], -0.39%.
For the compound `Cc1cc(O)cc(C)c1/C=C/c1cncc(C(=O)N(C)C)c1`, the inhibition in test [1] is 12.6%; in [2] it was 2.74%; in test [3], 2.6%; in [4] it was 6.61%; in test [5], 11.7%; in test [6], 3.39%. Also, the inhibition came to 3.11% in [7], 3.57% in test [8], 2.26% in test [9] and 0.08% in test [10].
Turning to `CCn1c(-c2nonc2N)nc2ccc(F)cc21`, the inhibition in test [1] was found to be 9.77%; in test [2], 9.94%; in test [3], 7.03%; in test [4], 6.88%; in test [5] it was 9.59%; in test [6], 5.88%. Further, the inhibition in test [7] is 5.97%; in test [8], 6.38%; in [9] it was 6.55%; in [10], -1.73%.
With `CN(C)c1cc2c(Nc3ccc4c(cnn4Cc4ccccc4)c3)ncnc2cn1`, the inhibition in test [1] turned out to be 6.51%; in test [2], 3.44%; in test [3] it was 2.77%; in test [4], 3.28%; in test [5], 4.78%; in [6] it was 3.03%. Further, the inhibition is 1.68% in test [7], 4.54% in [8], 2.67% in [9] and -1.9% in test [10].
Turning to `NS(=O)(=O)c1cccc(-c2cc3ccncc3cc2OCc2ccccc2)c1`, the inhibition in test [1] is 11.1%; in test [2], 5.91%; in test [3] it was 5.86%; in test [4], 7.3%; in [5], 13.4%; in [6] it was 8%. The inhibition was 11.9% in test [7], 7.94% in [8], 11% in test [9] and -2.99% in test [10].
Take `CN(C)CCCn1c(-c2nonc2N)nc2cnccc21`: the inhibition worked out at 6.52% in test [1]; 4.6% in [2]; 3.75% in test [3]; 5.65% in test [4]; 6.29% in test [5]; 4.23% in [6]. For the same compound, the inhibition in test [7] is 4.03%; in [8], 3.78%; in [9], 4.52%; in test [10], -1.82%.
As for `NC(=O)c1cccc(Nc2nccc(Nc3cccc(F)c3)n2)c1`, the inhibition is 44.9% in test [1]; -0.23% in test [2]; 1.42% in test [3]; 6.07% in test [4]; 33.3% in test [5]; 0.59% in test [6]. For the same compound, the inhibition was 12.2% in test [7], 1.63% in [8], 6.4% in [9] and -0.81% in test [10].
Take `CN(c1ccc(NC(=O)Nc2ccc(OC(F)(F)F)cc2)cc1)c1ccnc(Nc2cccc(S(N)(=O)=O)c2)n1`: the inhibition in test [1] was determined as 85.1%; in test [2] it was 3.84%; in test [3] it was 13.7%; in test [4] it was 24.3%; in [5] it was 80.3%; in test [6], 2.75%. In addition, the inhibition in [7] was 9.45%; in test [8] it was 4.46%; in test [9] it was 6.49%; in test [10], -1.04%.
Take `NS(=O)(=O)c1ccc(Nc2cc(-c3cccc(O)c3)n[nH]2)cc1`: the inhibition in test [1] is 17.6%; in [2], 7.97%; in test [3], 5.67%; in test [4] it was 8%; in test [5], 18.6%; in test [6] it was 9.01%. In addition, the inhibition in test [7] is 16.1%; in test [8], 8.2%; in [9] it was 13.4%; in test [10] it was -1.36%.
As for `CC(C)c1ccc2c(c1)NC(=O)/C2=N/Nc1ccc(S(N)(=O)=O)cc1`, the inhibition in test [1] turned out to be 62.3%; in test [2], 0.83%; in [3] it was 1.72%; in test [4], 10.1%; in test [5], 48.9%; in test [6], 1.52%. Also, the inhibition in [7] was 11.2%; in test [8], 1.12%; in test [9], 9.13%; in test [10] it was -0.9%.
Regarding `CS(=O)(=O)CCNCc1nc(-c2ccc3ncnc(Nc4ccc(OCc5cccc(C(F)(F)F)c5)cc4)c3c2)cs1`, the inhibition in test [1] was 3.34%; in test [2] it was 1.13%; in [3], 0.13%; in test [4], 2.9%; in test [5], 4.39%; in [6] it was 3.31%. In addition, the inhibition in test [7] is 6.13%; in test [8], 4.17%; in test [9], 6.28%; in test [10], -0.02%.
In the case of `Cc1ccc2c(c1)/C(=N/Nc1ccc(S(N)(=O)=O)cc1)C(=O)N2`, the inhibition worked out at 72.3% in test [1]; 0.13% in test [2]; 1.05% in test [3]; 16.2% in test [4]; 61.8% in [5]; 16.4% in test [6]. Further, the inhibition came to 65.9% in [7], 11% in test [8], 55% in [9] and 0.66% in test [10].
For the compound `COc1ccc2ncnc(Nc3ccc(OCc4ccccc4)cc3)c2c1`, the inhibition in test [1] came to 7.18%; in [2], 3.95%; in [3] it was 2.41%; in [4] it was 3.65%; in [5] it was 4.24%; in test [6], 1.92%. Besides, the inhibition was 4.04% in test [7], 1.62% in test [8], 3.92% in test [9] and -1.91% in [10].
Regarding `COc1cccc(-n2nc(C)c3c(N/N=C(\C)c4ccncc4)ncnc32)c1`, the inhibition in test [1] is 4.83%; in [2], -0.14%; in test [3], -0.11%; in test [4], 1.43%; in test [5], 6.12%; in test [6] it was 1.29%. The inhibition is 1.63% in test [7], 1.78% in test [8], 3.56% in test [9] and -0.95% in test [10].
`CCn1c(-c2nonc2N)nc2c(C#CC(C)(C)O)nc(OCCNC)cc21`: the inhibition in [1] was 6.25%; in [2], 3.55%; in test [3] it was 3.92%; in test [4], 5.45%; in test [5], 5.87%; in [6] it was 3.15%. For the same compound, the inhibition in [7] is 6.97%; in [8] it was 5.27%; in test [9], 7.27%; in test [10] it was -3.54%.
